Laboratory results published in PubChem BioAssay (EPA / NIEHS).
Calls of active or inactive are those of the source. The calls were made as follows: active = hit-call score of the fitted dose curve at least 0.9, where 1 is the maximum; inactive = score below 0.9.

How the values were obtained:
[1] = APR_HepG2_CellCycleArrest_24hr: Apredica 24-hour HepG2 Assay for Cell Cycle Arrest (AID 2282905); conditions: imaging, actives raise or lower the signal;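 also: cell cycle arrest scored as ratio of 2N to 4N nuclear DNA content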
Outline: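 Compounds at 0.39–200 uM (0.5% DMSO) for 24 h, then fixed and Hoechst 33342 stained. Cell-cycle analysis of nuclear DNA content by high-content imaging, fitted bidirectionally versus DMSO.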

[2] = APR_HepG2_NuclearSize_24hr: Apredica 24-hour HepG2 Assay for Nuclear Size (AID 2282907); conditions: high-content imaging, actives raise or lower the signal
Outline: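 HepG2 cells exposed 24 h to compounds at 0.39–200 uM (0.5% DMSO), fixed, Hoechst 33342 stained and imaged at 20x; nuclear diameter measured by automated image analysis, fitted bidirectionally against DMSO controls.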

[3] = APR_HepG2_CellLoss_24hr: Apredica 24-hour HepG2 Assay for Cell Loss (AID 2282908); conditions: high-content imaging;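 as to AC50: fit in both directions so a hit may be cell loss or gain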
Outline: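 HepG2 cells exposed 24 hr to 0.39–200 uM compound in duplicate at 0.5% v/v final DMSO. Cells fixed in 3.7% formaldehyde and Hoechst 33342-stained. Cell number came from nuclear imaging at 20x. Bidirectional fit versus DMSO.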

[4] = APR_HepG2_MicrotubuleCSK_24hr: Apredica 24-hour HepG2 Assay for Microtubule CSK Stabilty (AID 2282909); conditions: HepG2 microtubule cytoskeleton imaging, actives raise or lower the signal
Outline: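 HepG2 cells were treated 24 hr with compound at 0.39–200 uM in duplicate (0.5% DMSO final), then fixed and permeabilized. Alpha-tubulin immunofluorescence was imaged by high-content microscopy, with bidirectional fitting against DMSO and taxol as positive control.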

[5] = APR_HepG2_MitoticArrest_24hr: Apredica 24-hour HepG2 Assay for Mitotic Arrest (AID 2282910); conditions: high-content imaging, actives raise or lower the signal
Outline: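 Compounds are dosed onto HepG2 cells across ten concentrations up to 200 uM for 24 hr. Cells are then fixed in 3.7% formaldehyde, permeabilised, and labelled for phospho-histone H3 and nuclei; images are scored by cell cycle analysis and fitted bidirectionally relative to DMSO.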

[6] = APR_HepG2_MitoMembPot_24hr: Apredica 24-hour HepG2 Assay for Mitochondrial Membrane Potential (AID 2282911); conditions: imaging, actives raise or lower the signal
Outline: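 HepG2 cells exposed 24 h to 0.39–200 uM compounds in duplicate, 0.5% v/v DMSO final. MitoTracker Red CMXRos 250 nM loaded 30 min before formaldehyde fixation; high-content imaging at 20x, bidirectional fit versus DMSO.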

[7] = APR_HepG2_MitoMass_24hr: Apredica 24-hour HepG2 Assay for Mitochondrial Mass (AID 2282912); conditions: high-content imaging, actives raise or lower the signal
Outline: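 HepG2 cells exposed 24 hr to 0.39–200 uM compound, 0.5% v/v DMSO, in duplicate. Stained before fixation with 250 nM MitoTracker Red CMXRos for 30 min, then imaged at 20x with Hoechst nuclei. Fitted in both directions against DMSO.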

[8] = APR_HepG2_p53Act_24hr: Apredica 24-hour HepG2 Assay for p53 Activation (AID 2282913); conditions: high-content imaging, actives raise or lower the signal;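 also: p53 protein immunofluorescence averaged per cell in HepG2 with Hoechst nuclei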
Outline: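 HepG2 cells exposed 24 h to compounds at 0.39–200 uM in duplicate, 0.5% v/v DMSO final; fixed, permeabilized, stained with anti-p53 antibody and Hoechst 33342; fluorescence imaging; bidirectional curve fit versus DMSO.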

[9] = APR_HepG2_CellCycleArrest_72hr: Apredica 72-hour HepG2 Assay for Cell Cycle Arrest (AID 2282914); conditions: high-content imaging, actives raise or lower the signal
Outline: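 HepG2 cells exposed 72 h in duplicate to 0.39–200 uM compound, 0.5% DMSO final. Formaldehyde-fixed, Hoechst 33342-stained nuclei imaged at 20x, six fields per well; DNA content per valid cell quantified by cell-cycle image analysis, bidirectional fit versus DMSO.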

[10] = APR_HepG2_CellLoss_72hr: Apredica 72-hour HepG2 Assay for Cell Loss (AID 2282915); conditions: high-content imaging
Outline: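 Cell number comes from Hoechst 33342-labelled nuclei, imaged at 20x after 3.7% formaldehyde fixation. Dosing was 0.39–200 uM, ten concentrations in duplicate, 0.5% DMSO final, for 72 h. Bidirectional fit relative to DMSO baseline.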

[11] = APR_HepG2_MitoMembPot_72hr: Apredica 72-hour HepG2 Assay for Mitochondrial Membrane Potential (AID 2282917); conditions: imaging, actives raise or lower the signal
Outline: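 Membrane potential read by MitoTracker Red CMXRos (250 nM, 30 min, pre-fixation) fluorescence imaging of HepG2 after 72 hr exposure. Ten concentrations, 0.39–200 uM, duplicate wells, 0.5% DMSO; fitted in both directions against DMSO baseline.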

[12] = APR_HepG2_MitoticArrest_72hr: Apredica 72-hour HepG2 Assay for Mitotic Arrest (AID 2282918); conditions: high-content imaging, actives raise or lower the signal
Outline: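 HepG2 cells treated 72 h at 0.39–200 uM, 0.5% DMSO final; formaldehyde-fixed, stained with Hoechst 33342 and phospho-histone H3 antibody, imaged by high-content fluorescence; bidirectional fit versus DMSO.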

[13] = APR_HepG2_MicrotubuleCSK_72hr: Apredica 72-hour HepG2 Assay for Microtubule CSK Stabilty (AID 2282919); conditions: HepG2 microtubule cytoskeleton, high-content imaging, actives raise or lower the signal
Outline: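 Read-out is tubulin fluorescence intensity from high-content imaging of HepG2 cells, with nuclei identified by Hoechst 33342. Treatment lasts 72 h at 0.39–200 uM, and curves are fitted bidirectionally against the DMSO negative control.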

[14] = APR_HepG2_P-H2AX_24hr: Apredica 24-hour HepG2 Assay for H2AX Phosphorylation (AID 2282920); conditions: high-content imaging, actives raise or lower the signal
Outline: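 HepG2 cells dosed 24 h at 0.39–200 uM (10 points, duplicate, 0.5% DMSO final). Formaldehyde-fixed and permeabilized, then immunostained for phospho-H2A.x with Hoechst. Fluorescence quantified by high-content imaging, fitted bidirectionally versus DMSO.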

[15] = APR_HepG2_StressKinase_72hr: Apredica 72-hour HepG2 Assay for Stress Kinase (AID 2282921); conditions: HepG2 stress kinase (phospho-c-Jun) imaging, actives raise or lower the signal
Outline: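 HepG2 cells treated 72 hr with 0.39–200 uM compound, 0.5% v/v DMSO, duplicate wells. After formaldehyde fixation and Triton permeabilization, stained with anti-phospho-c-Jun (1:500) and Cy3 secondary, imaged at 20x. Fitted in both directions against DMSO.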

[16] = APR_HepG2_StressKinase_24hr: Apredica 24-hour HepG2 Assay for Stress Kinase (AID 2282922); conditions: HepG2 stress kinase (phospho-c-Jun) imaging, actives raise or lower the signal
Outline: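 HepG2, 24 hr dosing, 0.39–200 uM in duplicate, 0.5% DMSO; formaldehyde fix (3.7%), 0.5% Triton X-100; anti-phospho-c-Jun + Cy3 secondary, Hoechst counterstain; ArrayScan imaging; bidirectional curve fit vs DMSO baseline.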

[17] = APR_HepG2_p53Act_72hr: Apredica 72-hour HepG2 Assay for p53 Activation (AID 2282923); conditions: high-content imaging, actives raise or lower the signal;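 also: average cellular p53 protein immunofluorescence intensity in HepG2 cells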
Outline: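 HepG2 cells exposed 72 h to 0.39–200 uM in 0.5% DMSO, duplicates. Fixed, permeabilized cells immunostained for p53 (Cy5) with Hoechst; imaged at 20x, fluorescence analyzed bidirectionally against DMSO.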

[18] = APR_HepG2_MitoMass_72hr: Apredica 72-hour HepG2 Assay for Mitochondrial Mass (AID 2282924); conditions: high-content imaging, actives raise or lower the signal;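 also: MitoTracker Red CMXRos stain intensity per cell imaged as mitochondrial mass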
Outline: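 HepG2, 72 hr cmpd, 10 conc 0.39–200 uM in dup, DMSO 0.5% v/v. MitoTracker Red CMXRos 250 nM 30 min pre-fix; formaldehyde 3.7% fix 30 min RT. HCS imaging, gain/loss fit vs DMSO.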

[19] = APR_HepG2_NuclearSize_72hr: Apredica 72-hour HepG2 Assay for Nuclear Size (AID 2282925); conditions: high-content imaging, actives raise or lower the signal
Outline: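 HepG2; cpd 0.39–200 uM, 10 conc, duplicate; 72 h; DMSO 0.5% v/v; fix 3.7% formaldehyde 30 min RT; Triton permeabilization; Hoechst 2 ug/mL; HCS imaging 20x; nuclear diameter; gain/loss fit vs DMSO.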

[20] = APR_HepG2_P-H2AX_72hr: Apredica 72-hour HepG2 Assay for H2AX Phosphorylation (AID 2282916); conditions: imaging, actives raise or lower the signal;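 also: phospho-histone H2A.x immunostain intensity per cell marking DNA damage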
Outline: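 HepG2 cells treated 72 h at 0.39–200 uM, 0.5% DMSO final, duplicates. Formaldehyde-fixed, Triton-permeabilised, immunostained for phospho-H2A.x with Hoechst; fluorescence imaged at 20x, bidirectional fit versus DMSO.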

With `CC(=O)S[C@H](C(=O)N[C@H]1Cc2ccccc2[C@H]2CCC[C@@H](C(=O)O)N2C1=O)C(C)C` the outcome [1] was “inactive”, the outcome [2] was “inactive” and the outcome [3] was “inactive”. The outcome [4] was “inactive”, the outcome [5] was “inactive” and the outcome [6] was “inactive”. The outcome [7] was “inactive”, the outcome [8] was “inactive” and the outcome [9] was “inactive”. For the same compound, the outcome [10] was “inactive”, the outcome [11] was “inactive” and the outcome [12] was “inactive”. For the same compound, the outcome [13] was “inactive”, the outcome [14] was “inactive” and the outcome [15] was “inactive”. For the same compound, the outcome [16] was “inactive”, the outcome [17] was “inactive” and the outcome [18] was “inactive”. The outcome [19] was “inactive”.
For `O=[Si]=O`, the outcome [1] was “inactive”, the outcome [2] was “inactive” and the outcome [3] was “inactive”. The outcome [4] was “inactive”, the outcome [5] was “inactive” and the outcome [6] was “inactive”. The outcome [7] was “inactive”, the outcome [8] was “inactive” and the outcome [9] was “inactive”. The AC50 [10] was 61.4 µM (active), the outcome [11] was “inactive” and the outcome [12] was “inactive”. For the same compound, the outcome [13] was “inactive”, the outcome [14] was “inactive” and the outcome [15] was “inactive”. The outcome [16] was “inactive”, the outcome [17] was “inactive” and the outcome [18] was “inactive”. For the same compound, the outcome [19] was “inactive”.
In the case of `O=C(O)CC(O)(CC(=O)O)C(=O)O`, the outcome [1] is reported as “inactive”, the outcome [2] is reported as “inactive” and the outcome [3] is reported as “inactive”. The outcome [4] was “inactive”, the outcome [5] was “inactive” and the outcome [6] was “inactive”. For the same compound, the outcome [7] was “inactive”, the outcome [8] was “inactive” and the outcome [9] was “inactive”. The outcome [10] was “inactive”, the outcome [11] was “inactive” and the outcome [12] was “inactive”. The outcome [13] was “inactive”, the outcome [14] was “inactive” and the outcome [15] was “inactive”. The outcome [16] was “inactive”, the outcome [17] was “inactive” and the outcome [18] was “inactive”. For the same compound, the outcome [19] was “inactive”.
In the case of `CC(=O)OCC(COC(C)=O)OC(C)=O`, the outcome [1] is reported as “inactive”, the outcome [2] is reported as “inactive” and the outcome [3] is reported as “inactive”. For the same compound, the outcome [4] was “inactive”, the outcome [5] was “inactive” and the outcome [6] was “inactive”. For the same compound, the outcome [7] was “inactive”, the outcome [9] was “inactive” and the outcome [10] was “inactive”. For the same compound, the outcome [20] was “inactive”, the outcome [11] was “inactive” and the outcome [12] was “inactive”. For the same compound, the outcome [13] was “inactive”, the outcome [14] was “inactive” and the outcome [15] was “inactive”. For the same compound, the outcome [16] was “inactive”, the outcome [18] was “inactive” and the outcome [19] was “inactive”.
With `CCCC[C@H]1CN(CC2CCOCC2)C(=O)OC12CCN(C1(C)CCN(C(=O)c3c(C)ncnc3C)CC1)CC2` the outcome [1] was “inactive”, the outcome [2] was “inactive” and the outcome [3] was “inactive”. For the same compound, the outcome [4] was “inactive”, the outcome [5] was “inactive” and the outcome [6] was “inactive”. The outcome [7] was “inactive”, the outcome [8] was “inactive” and the outcome [9] was “inactive”. The outcome [10] was “inactive”, the outcome [11] was “inactive” and the outcome [12] was “inactive”. For the same compound, the outcome [13] was “inactive”, the outcome [14] was “inactive” and the outcome [15] was “inactive”. The outcome [16] was “inactive”, the outcome [17] was “inactive” and the outcome [18] was “inactive”. The outcome [19] was “inactive”.
For `COC(=O)[C@H]1[C@H]2C[C@@H]3c4[nH]c5cc(OC)ccc5c4CCN3C[C@H]2C[C@@H](OC(=O)c2cc(OC)c(OC)c(OC)c2)[C@@H]1OC`, the AC50 [1] was 79 µM (active), the outcome [2] was “inactive” and the AC50 [3] was 37.6 µM (active). For the same compound, the AC50 [4] was 44.3 µM (active), the AC50 [5] was 31.1 µM (active) and the AC50 [6] was 90.2 µM (active). The AC50 [7] was 41.2 µM (active), the AC50 [8] was 40.3 µM (active) and the outcome [9] was “inactive”. The AC50 [10] was 19.5 µM (active), the AC50 [11] was 48 µM (active) and the AC50 [12] was 16.3 µM (active). For the same compound, the AC50 [13] was 39.4 µM (active), the AC50 [14] was 30.1 µM (active) and the outcome [15] was “inactive”. For the same compound, the AC50 [16] was 55.1 µM (active), the AC50 [17] was 24.6 µM (active) and the AC50 [18] was 28.8 µM (active). For the same compound, the outcome [19] was “inactive”.
